Only some compounds are listed: those with a hit (about 4.6% of all), similar ones and a draw of the others.
ADAM17 inh: inhibits human ADAM17; recombinant ADAM17, EDANS/DABCYL FRET peptide cleavage; inhibition, % at 6.95 µM; 370,000 compounds, 0.83% hits; AID 720648;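 active means inhibition above the mean of compounds lying between control limits plus 3 SD, set per campaign, cut at about 8.5% in these data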;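 further: 0% = DMSO-only wells as the low control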
GRIN3A LBD mod: NR3A (human) ligand-binding domain modulation; NR3A LBD differential scanning fluorimetry, Tm shift; 0% = protein alone, 100% = glycine-bound protein; Tm shift relative to glycine control, % at 25 µM; 340,000 compounds, 2.5% hits;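 active means melting temperature shift of at least 10% of the positive control shift, at one fixed dose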
ADAM10 inh: inhibits human ADAM10. O14672. recombinant ADAM10, EDANS/DABCYL FRET peptide cleavage, 3 h. inhibition, % at 7 µM. 370,000 compounds, 0.62% hits. AID 720582;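 active means inhibition above a per-campaign cutoff equal to the mean of compounds falling between control-based bounds plus 3 SD, cut at about 20% in these data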;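 further: 0% = DMSO wells while the 100% control is not disclosed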
Target sequence (O14672 214-748 limits assumed): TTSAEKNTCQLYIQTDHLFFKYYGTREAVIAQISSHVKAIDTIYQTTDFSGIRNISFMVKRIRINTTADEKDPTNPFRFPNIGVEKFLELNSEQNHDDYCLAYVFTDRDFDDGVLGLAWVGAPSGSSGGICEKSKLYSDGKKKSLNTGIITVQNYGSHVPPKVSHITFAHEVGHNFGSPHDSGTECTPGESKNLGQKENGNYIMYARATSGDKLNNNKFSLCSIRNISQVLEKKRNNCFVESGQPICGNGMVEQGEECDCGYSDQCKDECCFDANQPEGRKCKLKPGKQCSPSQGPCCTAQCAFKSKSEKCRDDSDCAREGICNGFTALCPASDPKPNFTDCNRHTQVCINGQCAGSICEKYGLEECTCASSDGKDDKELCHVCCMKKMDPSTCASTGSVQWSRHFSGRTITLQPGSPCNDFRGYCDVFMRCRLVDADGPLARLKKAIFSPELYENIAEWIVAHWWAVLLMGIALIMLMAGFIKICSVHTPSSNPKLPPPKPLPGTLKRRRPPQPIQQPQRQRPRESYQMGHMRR
FAS-TE inh: inhibitors of human fatty acid synthase thioesterase domain | P49327 | inhibition, % at 15 µM | 360,000 compounds, 0.67% hits | recombinant FAS-TE, OMFH fluorogenic substrate, fluorescence endpoint;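 active means compounds whose normalised, plate-corrected inhibition of enzyme fluorescence in the single-dose primary screen is 50% or more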;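 further: 0% = DMSO with enzyme and 100% = substrate without enzyme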
proKLK7 act: activators of human kallikrein-7 zymogen; AID 652039; activation, % at 7 µM; 370,000 compounds, 0.9% hits; purified proKLK7, EDANS-DABCYL substrate fluorescence; 100% is mature enzyme control, 0% vehicle; P49862;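 active means activation above the mean of all tested compounds plus 3 SD, computed per campaign excluding outliers beyond control limits, cut at about 13% in these data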
* marks the source's active call; other numbers are inactive results.

For O=C(CSc1nnc2ccccn12)Nc1cccc(S(=O)(=O)N2CCOCC2)c1 the results were ADAM17 inh 3, GRIN3A LBD mod 10*, ADAM10 inh -1, FAS-TE inh -13 and proKLK7 act 0.
O=C(N/N=C/c1c[nH]c2ccccc12)c1cccc([N+](=O)[O-])c1 was read as ADAM17 inh 1, GRIN3A LBD mod 25*, ADAM10 inh 0, FAS-TE inh 18 and proKLK7 act 0.
O=C(/C=C/c1ccc([N+](=O)[O-])cc1)Nc1cccnc1 was read as ADAM17 inh -1, GRIN3A LBD mod 3, ADAM10 inh 0, FAS-TE inh 15 and proKLK7 act 0.
`CN(C(=O)c1cccc(NC(=O)Cc2ccc(NC(=O)C3CCCN(S(=O)(=O)c4cccc([N+](=O)[O-])c4)C3)cc2)c1)C1CCC1` (centres undefined) gave ADAM17 inh 6, GRIN3A LBD mod 11*, ADAM10 inh -1, FAS-TE inh 31 and proKLK7 act -1.
COc1ccc(NC(=O)c2cccc(OC(F)F)c2)cc1Cl was read as ADAM17 inh 1, GRIN3A LBD mod 31*, ADAM10 inh 5, FAS-TE inh 18 and proKLK7 act 0.
For O=C(CN1c2ccccc2Sc2ccccc21)NNC(=S)Nc1ccc(Cl)cc1 the results were ADAM17 inh 7, GRIN3A LBD mod 33*, ADAM10 inh 15, FAS-TE inh 27 and proKLK7 act 0.
For COc1ccc(NC(=S)NC(NC(=O)c2cccc3ccccc23)C(Cl)(Cl)Cl)c([N+](=O)[O-])c1 (centres undefined) the results were ADAM17 inh 8, GRIN3A LBD mod 12*, ADAM10 inh 13, FAS-TE inh 21 and proKLK7 act -1.
CC(=O)Nc1ccc2nc(SCC(=O)Nc3ccc(N4CCOCC4)c(Cl)c3)sc2c1 was read as ADAM17 inh -2, GRIN3A LBD mod 25*, ADAM10 inh -4, FAS-TE inh -1 and proKLK7 act 0.
C=CCN1C(=O)[C@@H](CC(=O)N2CCN(C(=O)C3CC3)CC2)[C@]2(C(=O)OC)CCCCC=C12 was read as ADAM17 inh -2, ADAM10 inh -3 and proKLK7 act 0.
Cc1cc2occ(CC(=O)NCc3cccs3)c2cc1C(C)C was read as ADAM17 inh -2, GRIN3A LBD mod -2, ADAM10 inh 15, FAS-TE inh 5 and proKLK7 act -1.
`O=C(Cc1ccc(Br)cc1)Nc1ccccc1Sc1ccccc1` gave ADAM17 inh 0, GRIN3A LBD mod 19*, ADAM10 inh 2, FAS-TE inh 35 and proKLK7 act 0.
CCOC(=O)CC[C@@H]1CC[C@]2(CCCN(S(=O)(=O)C3CCCCC3)C2)O1 was read as ADAM17 inh 1, ADAM10 inh 3 and proKLK7 act 1.
O=C(OCC#CCSc1nnc(-c2cccc3ccccc23)o1)c1sccc1Cl was read as ADAM17 inh -4 and ADAM10 inh -3.
Cc1nc2sc(C(c3cccc(F)c3)N3CCC(O)CC3)c(O)n2n1 (centres undefined) was read as ADAM17 inh -5, GRIN3A LBD mod 10*, ADAM10 inh -10, FAS-TE inh -10 and proKLK7 act 0.
`COc1ccc(NC(=O)COc2ccc(C)cc2)c([N+](=O)[O-])c1` gave ADAM17 inh 2, GRIN3A LBD mod 13*, ADAM10 inh -4 and proKLK7 act 0.
Screening Cc1cccc(S(=O)(=O)N2CCC[C@H]2C(=O)N2CCC[C@@H]2C(=O)NCc2ccccc2)c1 returned ADAM17 inh -2, ADAM10 inh 2 and proKLK7 act 0.
For Cc1ccccc1Cn1cc(CN2[C@@H](CC(C)C)COc3cc(Br)ccc3S2(=O)=O)nn1 the results were ADAM17 inh -2, ADAM10 inh 3 and proKLK7 act 0.
For CC(C)c1ccc(C(=O)Nc2cc(Cl)ccc2C(=O)O)cc1 the results were ADAM17 inh 3 and ADAM10 inh 12.
For COC(=O)c1ccc(Cn2ccc3ccc(-c4ccc5ccn(Cc6ccc(OC)cc6)c5c4)cc32)cc1 the results were ADAM17 inh -6, ADAM10 inh -18 and proKLK7 act -1.
O=C1C=CC(=Nc2ccc3c(c2)Cc2cc(F)ccc2-3)O1 was read as ADAM17 inh -18, GRIN3A LBD mod 23*, ADAM10 inh -76, FAS-TE inh 5 and proKLK7 act -1.
Cc1cccc(-c2cccc3c4c([nH]c23)[C@@H]2C[C@H](N(C)C(=O)c3ccccc3C)[C@H]([C@H](C)O)C(=O)N2CC4)c1 was read as ADAM17 inh 2, ADAM10 inh 3 and proKLK7 act 0.
O=C(NCc1ccco1)c1cccc(Nc2nc3ccc(Br)cc3[nH]2)c1 was read as ADAM17 inh 3, GRIN3A LBD mod 13*, ADAM10 inh 9, FAS-TE inh 10 and proKLK7 act -1.
For CCC(c1nnnn1CC1CCCO1)N(CCCO)Cc1cc2cccc(C)c2[nH]c1=O (centres undefined) the results were ADAM17 inh -14, GRIN3A LBD mod 1, ADAM10 inh -63, FAS-TE inh -8 and proKLK7 act 4.
`Cc1cccc(C)c1NC(=O)[C@@H]1CC(=O)O[C@@H]1c1ccccc1` gave ADAM17 inh 0, ADAM10 inh -4 and proKLK7 act 1.
`O=C(Cc1ccccc1)NNC(=S)Nc1ccccc1` gave ADAM17 inh -8, GRIN3A LBD mod -1, ADAM10 inh -5, FAS-TE inh -4 and proKLK7 act 0.
`O=C1NC[C@H](CC2CCCCC2)N(CCc2cccc3ccccc23)C1=O` gave ADAM17 inh 0, ADAM10 inh 2, FAS-TE inh 7 and proKLK7 act 1.
For CC(C)=CCc1c(O)cc2c(=O)c3ccc(O)cc3oc2c1O the results were ADAM17 inh 4, GRIN3A LBD mod 25*, ADAM10 inh 8, FAS-TE inh -30 and proKLK7 act 1.
For NS(=O)(=O)c1ccc(NC(=O)/C=C/c2cn(-c3ccccc3)nc2-c2cccc(Cl)c2)cc1 the results were ADAM17 inh -4, GRIN3A LBD mod 31*, ADAM10 inh -6, FAS-TE inh 8 and proKLK7 act -3.
`COc1ccc(C(=O)Nc2ccc(NC(=O)c3ccccc3)cc2)cc1S(=O)(=O)N1CCOCC1` gave ADAM17 inh 0, GRIN3A LBD mod 32*, ADAM10 inh -8, FAS-TE inh -4 and proKLK7 act 0.
COc1ccc(OCC(=O)O/N=C(\N)Cc2ccc(Cl)cc2)cc1 was read as ADAM17 inh 2, GRIN3A LBD mod 15*, ADAM10 inh 7, FAS-TE inh -12 and proKLK7 act 0.
For COc1ccc(OCc2cc(=O)c3ccc4c(c3o2)C=CC(C)(C)O4)cc1OC the results were ADAM17 inh 8, GRIN3A LBD mod 0, ADAM10 inh 14, FAS-TE inh 29 and proKLK7 act 0.
For COc1ccc(Br)cc1/C=C/C(=O)Nc1ccc(C)cc1 the results were ADAM17 inh 8, GRIN3A LBD mod 20*, ADAM10 inh 15, FAS-TE inh 24 and proKLK7 act 0.
